According to ChEMBL document CHEMBL4513146, “CO-ADD screening of Karazin Kharkiv National University (Ukraine) compounds”:
Results with a measured potency or affinity are listed apart.

System: Staphylococcus aureus
Conditions: Concentration 32 ug.mL-1;; ASSAY_TEST Inhibition of Bacterial Growth; detection method Absorption (OD600); MEDIA CAMHB; plate type 384well; NBS; CORNING #3640; time 18 hr

Point of comparison: `Cc1ccc(NC(=O)Cn2nc3c(SCc4ccccc4)nccn3c2=O)cc1C`, Inhibition 6.06%. Against it:
- Cc1ccc(-c2cc3c4nn(CC(=O)N5CCN(c6ccccc6F)CC5)c(=O)n4ccn3n2)cc1C — higher, 8.03%
- O=C(CSc1nnc2c(=O)n(-c3ccc(Br)cc3)ccn12)c1ccc(F)cc1 — lower, 0.43%
- Cc1ccc(-c2ccc3nnc(CCC(=O)NCc4ccc(Br)cc4)n3n2)cc1 — higher, 14.28%
- Cc1cc(C)c(NC(=O)Cn2nc3c4cc(-c5ccc(F)cc5)nn4ccn3c2=O)c(C)c1 — higher, 12.62%
- CC(C)c1nnc2c(SCC(=O)Nc3ccc4c(c3)OCO4)nc3ccccc3n12 — lower, -0.91%
- CCOc1ccc(NC(=O)Cn2nc3c(Oc4cccc(OC)c4)nccn3c2=O)cc1 — higher, 13.11%
- Cc1ccc(NC(=O)Cn2nc3c(Oc4ccccc4Cl)nccn3c2=O)cc1F — higher, 7.48%
- COC(=O)c1ccc(NC(=O)Cn2nc3c(Oc4cccc(OC)c4)nccn3c2=O)cc1 — higher, 10.83%
- COc1cccc(-n2ccn3c(SCC(=O)Nc4ccccc4F)nnc3c2=O)c1 — higher, 8.86%
- CCCn1c(=O)c2sccc2n2c(=O)n(CC(=O)c3cccc(OC)c3)nc12 — lower, 2.99%
- CCc1ccccc1NC(=O)Cn1nc2c(Sc3ccccc3CC)nccn2c1=O — higher, 13.37%
- COc1cc(NC(=O)Cn2nc3c4c5c(sc4ncn3c2=O)CCCC5)cc(OC)c1OC — higher, 7.91%
- O=C(CSc1nnc2n(CC3CCCO3)c(=O)c3sccc3n12)Nc1ccc(F)cc1Cl (stereo not given) — lower, -6.42%
- Cc1ccc(Cn2nc3c(=O)n(-c4cccc(Cl)c4C)ccn3c2=O)cc1 — higher, 8.26%
- Cc1cccc(N(CC(=O)OC(C)(C)C)S(=O)(=O)c2cccn3c(C)nnc23)c1 — lower, 5.88%
- Cc1ccc(-c2ccc3nn(Cc4nc(-c5ccc(Cl)cc5)no4)c(=O)n3n2)cc1 — lower, 5.13%
- CCc1cccc(C)c1NC(=O)Cn1nc2ccc(SCc3ccc(Cl)cc3)nn2c1=O — lower, -4.43%
- O=C(CSc1nnc2c(=O)n(-c3ccc(F)cc3)ccn12)c1ccccc1Cl — higher, 19.94%
- COc1cccc(Oc2nccn3c(=O)n(CC(=O)Nc4cc(F)ccc4F)nc23)c1 — higher, 10.86%
- Cc1ccc(-n2ccn3c(=O)n(Cc4ccc(F)cc4)nc3c2=O)cc1C — higher, 10.94%
- Cc1ccc(-c2cc3c4nn(CC(=O)Nc5ccc6c(c5)OCO6)c(=O)n4ccn3n2)cc1 — higher, 12.49%
- Cc1cc(C)c(NC(=O)Cn2c(=O)c3nnc(C(C)C)n3c3ccccc32)c(C)c1 — higher, 15.71%
- CC(C)(C)S(=O)(=O)c1ccc2nn(CC(=O)Nc3ccc4c(c3)OCO4)c(=O)n2n1 — higher, 14.6%
- CCCCOc1ccc(-c2cc3c4nnc(SCC(=O)Nc5cc(F)ccc5C)n4ccn3n2)cc1 — lower, -12.48%
- Cc1ccc(-c2ccc3nn(Cc4cccc(Br)c4)c(=O)n3n2)cc1C — higher, 9.24%
- Cc1c(Cl)cccc1NC(=O)Cn1nc2c(SCc3ccccc3)nccn2c1=O — lower, 2.18%
- Cc1nnc2ccc(S(=O)(=O)N(Cc3ccccc3F)c3ccc(F)cc3)cn12 — lower, -2.33%
- Cc1ccc(C)c(Cn2nc3c(=O)n(-c4cccc(Cl)c4C)ccn3c2=O)c1 — lower, -0.35%
- O=C(CSc1nnc2c(=O)n(-c3ccccc3)ccn12)Nc1ccc(Br)cc1 — lower, 5.51%
- Cc1nnc2c(=O)n(CC(=O)Nc3ccc(Cl)cc3)c3ccccc3n12 — higher, 6.71%
- COc1cc(OC)c(NC(=O)Cn2nc3c(N4CCOCC4)nccn3c2=O)cc1Cl — lower, 4.84%
- CCCCOc1ccc(-c2cc3c4nnc(SCC(=O)Nc5ccc(Cl)cc5)n4ccn3n2)cc1 — higher, 6.59%
- CCOc1ccc(-n2ccn3c(SCC(=O)NCc4ccccc4Cl)nnc3c2=O)cc1 — lower, 3.68%
- CCc1nnc2ccc(S(=O)(=O)N(Cc3ccc(F)cc3)c3ccccc3)cn12 — lower, -1.95%
- Cc1nnc2c(S(=O)(=O)N(Cc3cccc(Cl)c3)c3ccc(F)c(F)c3)cccn12 — lower, 3.24%
- CC(=O)c1cccc(NC(=O)Cn2c(=O)c3nnc(C(C)C)n3c3ccccc32)c1 — higher, 9.36%
- Cc1c(Cl)cccc1-n1ccn2c(=O)n(Cc3ccc(Cl)cc3)nc2c1=O — higher, 9.17%
- Cc1ccc(NC(=O)Cn2nc3c4cc(-c5ccc(C)c(C)c5)nn4ccn3c2=O)c(Cl)c1 — higher, 9.28%
- Cc1cc(C)c(NC(=O)Cn2nc3ccc(SCc4ccc(Cl)cc4)nn3c2=O)c(C)c1 — lower, -5.02%

System: Escherichia coli
Conditions: Concentration 32 ug.mL-1;; ASSAY_TEST Inhibition of Bacterial Growth; detection method Absorption (OD600); MEDIA CAMHB; plate type 384well; NBS; CORNING #3640; time 18 hr

Point of comparison: `Cc1ccc(-c2ccc3nnc(CCC(=O)NCc4ccc(Br)cc4)n3n2)cc1`, Inhibition 0.41%. Against it:
- Cc1ccc(-c2cc3c4nn(CC(=O)N5CCN(c6ccccc6F)CC5)c(=O)n4ccn3n2)cc1C — higher, 4.31%
- O=C(CSc1nnc2c(=O)n(-c3ccc(Br)cc3)ccn12)c1ccc(F)cc1 — lower, -3.19%
- Cc1cc(C)c(NC(=O)Cn2nc3c4cc(-c5ccc(F)cc5)nn4ccn3c2=O)c(C)c1 — higher, 1.69%
- Cc1ccc(NC(=O)Cn2nc3c(SCc4ccccc4)nccn3c2=O)cc1C — lower, -10.79%
- CC(C)c1nnc2c(SCC(=O)Nc3ccc4c(c3)OCO4)nc3ccccc3n12 — lower, -6.38%
- CCOc1ccc(NC(=O)Cn2nc3c(Oc4cccc(OC)c4)nccn3c2=O)cc1 — higher, 1.75%
- Cc1ccc(NC(=O)Cn2nc3c(Oc4ccccc4Cl)nccn3c2=O)cc1F — lower, -2.62%
- COC(=O)c1ccc(NC(=O)Cn2nc3c(Oc4cccc(OC)c4)nccn3c2=O)cc1 — lower, -2.01%
- COc1cccc(-n2ccn3c(SCC(=O)Nc4ccccc4F)nnc3c2=O)c1 — lower, -8.93%
- CCCn1c(=O)c2sccc2n2c(=O)n(CC(=O)c3cccc(OC)c3)nc12 — lower, -2.97%
- CCc1ccccc1NC(=O)Cn1nc2c(Sc3ccccc3CC)nccn2c1=O — lower, -2.13%
- COc1cc(NC(=O)Cn2nc3c4c5c(sc4ncn3c2=O)CCCC5)cc(OC)c1OC — lower, -3.63%
- O=C(CSc1nnc2n(CC3CCCO3)c(=O)c3sccc3n12)Nc1ccc(F)cc1Cl (stereo not given) — lower, -12.15%
- Cc1ccc(Cn2nc3c(=O)n(-c4cccc(Cl)c4C)ccn3c2=O)cc1 — lower, -3.14%
- Cc1cccc(N(CC(=O)OC(C)(C)C)S(=O)(=O)c2cccn3c(C)nnc23)c1 — lower, -7.68%
- Cc1ccc(-c2ccc3nn(Cc4nc(-c5ccc(Cl)cc5)no4)c(=O)n3n2)cc1 — higher, 0.55%
- CCc1cccc(C)c1NC(=O)Cn1nc2ccc(SCc3ccc(Cl)cc3)nn2c1=O — lower, -10.21%
- O=C(CSc1nnc2c(=O)n(-c3ccc(F)cc3)ccn12)c1ccccc1Cl — lower, -2.26%
- COc1cccc(Oc2nccn3c(=O)n(CC(=O)Nc4cc(F)ccc4F)nc23)c1 — lower, -7.76%
- Cc1ccc(-n2ccn3c(=O)n(Cc4ccc(F)cc4)nc3c2=O)cc1C — lower, -2.15%
- Cc1ccc(-c2cc3c4nn(CC(=O)Nc5ccc6c(c5)OCO6)c(=O)n4ccn3n2)cc1 — lower, -1.53%
- Cc1cc(C)c(NC(=O)Cn2c(=O)c3nnc(C(C)C)n3c3ccccc32)c(C)c1 — higher, 3.04%
- CC(C)(C)S(=O)(=O)c1ccc2nn(CC(=O)Nc3ccc4c(c3)OCO4)c(=O)n2n1 — higher, 0.97%
- CCCCOc1ccc(-c2cc3c4nnc(SCC(=O)Nc5cc(F)ccc5C)n4ccn3n2)cc1 — lower, -11.69%
- Cc1ccc(-c2ccc3nn(Cc4cccc(Br)c4)c(=O)n3n2)cc1C — lower, -2.14%
- Cc1c(Cl)cccc1NC(=O)Cn1nc2c(SCc3ccccc3)nccn2c1=O — lower, -6.95%
- Cc1nnc2ccc(S(=O)(=O)N(Cc3ccccc3F)c3ccc(F)cc3)cn12 — lower, -7.33%
- Cc1ccc(C)c(Cn2nc3c(=O)n(-c4cccc(Cl)c4C)ccn3c2=O)c1 — lower, -10.27%
- O=C(CSc1nnc2c(=O)n(-c3ccccc3)ccn12)Nc1ccc(Br)cc1 — lower, -4.01%
- Cc1nnc2c(=O)n(CC(=O)Nc3ccc(Cl)cc3)c3ccccc3n12 — higher, 2.85%
- COc1cc(OC)c(NC(=O)Cn2nc3c(N4CCOCC4)nccn3c2=O)cc1Cl — lower, -1.96%
- CCCCOc1ccc(-c2cc3c4nnc(SCC(=O)Nc5ccc(Cl)cc5)n4ccn3n2)cc1 — lower, -0.55%
- CCOc1ccc(-n2ccn3c(SCC(=O)NCc4ccccc4Cl)nnc3c2=O)cc1 — lower, -5.16%
- CCc1nnc2ccc(S(=O)(=O)N(Cc3ccc(F)cc3)c3ccccc3)cn12 — lower, -12.51%
- Cc1nnc2c(S(=O)(=O)N(Cc3cccc(Cl)c3)c3ccc(F)c(F)c3)cccn12 — lower, -3.66%
- CC(=O)c1cccc(NC(=O)Cn2c(=O)c3nnc(C(C)C)n3c3ccccc32)c1 — lower, 0.14%
- Cc1c(Cl)cccc1-n1ccn2c(=O)n(Cc3ccc(Cl)cc3)nc2c1=O — lower, -7.56%
- Cc1ccc(NC(=O)Cn2nc3c4cc(-c5ccc(C)c(C)c5)nn4ccn3c2=O)c(Cl)c1 — lower, -1.41%
- Cc1cc(C)c(NC(=O)Cn2nc3ccc(SCc4ccc(Cl)cc4)nn3c2=O)c(C)c1 — lower, -8.63%
